# Assay results from PubChem BioAssay AID1159580 (chemical genetic matrix, 2015).
# Out of some 5,500 compounds screened, about 2,000 (36%) were called active. About 18% were inconclusive and are not listed. The list shows a part of the results. Values without a mark were called inactive. No stated cut-off is given here; in the data, active means normalized growth mostly below about 0.91 (no sharp cut-off); inconclusive means no clear call, values can overlap the other calls; inactive means mostly above about 0.92.
# Test: chemical genetic growth profiling, strain panel (AID 1159580);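 further: tested at 20 µM; growth read once vehicle control cultures reached saturation at 30 °C; 1 = growth at the plate median or of vehicle wells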
# Conditions: growth OD
structure (smiles),measurement,setting,value
CC(=O)Oc1ccc(O)cc1,normalized growth,"S. cerevisiae deletion strains, locus YJL187C, strain SWE1, stronger effect = lower value",0.978
same,normalized growth,"S. cerevisiae deletion strains, locus YJR043C, strain POL32, stronger effect = lower value",0.929
same,normalized growth,"S. cerevisiae deletion strains, locus YJR075W, strain HOC1, stronger effect = lower value",0.955
same,normalized growth,"S. cerevisiae deletion strains, locus YKL009W, strain mrt4, stronger effect = lower value",1.02
same,normalized growth,"S. cerevisiae deletion strains, locus YKL068W, stronger effect = lower value",1.01
same,normalized growth,"S. cerevisiae deletion strains, locus YKL085W, strain MDH1 (second series), stronger effect = lower value",1.04
same,normalized growth,"S. cerevisiae deletion strains, locus YKL085W, strain MDH1, stronger effect = lower value",1.04
same,normalized growth,"S. cerevisiae deletion strains, locus YKL160W, strain elf1, stronger effect = lower value",0.995
same,normalized growth,"S. cerevisiae deletion strains, locus YKR001C, strain vps1, stronger effect = lower value",0.945
same,normalized growth,"S. cerevisiae deletion strains, locus YKR026C, strain gcn3, stronger effect = lower value",0.979
same,normalized growth,"S. cerevisiae deletion strains, locus YKR091W, strain srl3, stronger effect = lower value",0.985
same,normalized growth,"S. cerevisiae deletion strains, locus YLL001W, strain dnm1, stronger effect = lower value",0.994
same,normalized growth,"S. cerevisiae deletion strains, locus YLL026W, stronger effect = lower value",0.987
same,normalized growth,"S. cerevisiae deletion strains, locus YLL041C, strain sdh2, stronger effect = lower value",0.99
same,normalized growth,"S. cerevisiae deletion strains, locus YLR027C, strain aat2, stronger effect = lower value",0.993
same,normalized growth,"S. cerevisiae deletion strains, locus YLR039C, strain RIC1, stronger effect = lower value",1.05
same,normalized growth,"S. cerevisiae deletion strains, locus YLR058C, strain SHM2, stronger effect = lower value",0.991
same,normalized growth,"S. cerevisiae deletion strains, locus YLR102C, strain apc9, stronger effect = lower value",1.02
same,normalized growth,"S. cerevisiae deletion strains, locus YLR221C, strain rsa3, stronger effect = lower value",0.959
same,normalized growth,"S. cerevisiae deletion strains, locus YLR258W, strain gsy2, stronger effect = lower value",0.989
same,normalized growth,"S. cerevisiae deletion strains, locus YLR262C, strain YPT6 (second series), stronger effect = lower value",0.996
same,normalized growth,"S. cerevisiae deletion strains, locus YLR262C, strain YPT6, stronger effect = lower value",0.926
same,normalized growth,"S. cerevisiae deletion strains, locus YLR268W, strain sec22, stronger effect = lower value",0.977
same,normalized growth,"S. cerevisiae deletion strains, locus YLR320W, strain mms22, stronger effect = lower value",0.923
same,normalized growth,"S. cerevisiae deletion strains, locus YLR330W, strain CHS5, stronger effect = lower value",0.914 (active)
same,normalized growth,"S. cerevisiae deletion strains, locus YLR342W, strain FKS1 (second series), stronger effect = lower value",0.819
same,normalized growth,"S. cerevisiae deletion strains, locus YLR342W, strain FKS1, stronger effect = lower value",0.979
same,normalized growth,"S. cerevisiae deletion strains, locus YLR357W, strain rsc2, stronger effect = lower value",0.988
same,normalized growth,"S. cerevisiae deletion strains, locus YLR370C, strain arc18, stronger effect = lower value",1
same,normalized growth,"S. cerevisiae deletion strains, locus YLR371W, strain rom2, stronger effect = lower value",1.02
same,normalized growth,"S. cerevisiae deletion strains, locus YLR384C, strain iki3, stronger effect = lower value",0.997
same,normalized growth,"S. cerevisiae deletion strains, locus YLR418C, strain cdc73, stronger effect = lower value",0.934
same,normalized growth,"S. cerevisiae deletion strains, locus YML016C, strain PPZ1, stronger effect = lower value",1.01
same,normalized growth,"S. cerevisiae deletion strains, locus YML032C, strain rad52, stronger effect = lower value",0.967
same,normalized growth,"S. cerevisiae deletion strains, locus YML120C, strain ndi1, stronger effect = lower value",1.02
same,normalized growth,"S. cerevisiae deletion strains, locus YML124C, strain tub3, stronger effect = lower value",1.03
same,normalized growth,"S. cerevisiae deletion strains, locus YMR058W, strain fet3, stronger effect = lower value",0.979
same,normalized growth,"S. cerevisiae deletion strains, locus YMR078C, strain ctf18, stronger effect = lower value",1.03
same,normalized growth,"S. cerevisiae deletion strains, locus YMR125W, strain sto1, stronger effect = lower value",0.977
same,normalized growth,"S. cerevisiae deletion strains, locus YMR129W, stronger effect = lower value",0.99
same,normalized growth,"S. cerevisiae deletion strains, locus YMR205C, strain PFK2, stronger effect = lower value",1
same,normalized growth,"S. cerevisiae deletion strains, locus YMR223W, strain ubp8, stronger effect = lower value",1
same,normalized growth,"S. cerevisiae deletion strains, locus YMR231W, strain pep5, stronger effect = lower value",0.962
same,normalized growth,"S. cerevisiae deletion strains, locus YMR263W, strain SAP30, stronger effect = lower value",0.991
same,normalized growth,"S. cerevisiae deletion strains, locus YMR307W, strain GAS1, stronger effect = lower value",0.791
same,normalized growth,"S. cerevisiae deletion strains, locus YNL067W, strain RPL9B, stronger effect = lower value",0.966
same,normalized growth,"S. cerevisiae deletion strains, locus YNL071W, strain lat1, stronger effect = lower value",0.961
same,normalized growth,"S. cerevisiae deletion strains, locus YNL128W, strain TEP1, stronger effect = lower value",1.01
same,normalized growth,"S. cerevisiae deletion strains, locus YNL153C, strain GIM3, stronger effect = lower value",0.956
same,normalized growth,"S. cerevisiae deletion strains, locus YNL209W, strain ssb2, stronger effect = lower value",0.988
same,normalized growth,"S. cerevisiae deletion strains, locus YNL233W, strain BNI4, stronger effect = lower value",0.94
same,normalized growth,"S. cerevisiae deletion strains, locus YNL248C, strain rpa49, stronger effect = lower value",0.956
same,normalized growth,"S. cerevisiae deletion strains, locus YNL250W, strain rad50, stronger effect = lower value",1.04
same,normalized growth,"S. cerevisiae deletion strains, locus YNL271C, strain bni1, stronger effect = lower value",1.04
same,normalized growth,"S. cerevisiae deletion strains, locus YNL298W, strain CLA4, stronger effect = lower value",1.03
same,normalized growth,"S. cerevisiae deletion strains, locus YNL307C, strain MCK1, stronger effect = lower value",0.96
same,normalized growth,"S. cerevisiae deletion strains, locus YNL322C, strain KRE1 (second series), stronger effect = lower value",0.993
same,normalized growth,"S. cerevisiae deletion strains, locus YNL322C, strain KRE1, stronger effect = lower value",0.996
same,normalized growth,"S. cerevisiae deletion strains, locus YNR049C, strain mso1, stronger effect = lower value",0.989
same,normalized growth,"S. cerevisiae deletion strains, locus YNR052C, strain pop2, stronger effect = lower value",1.02
same,normalized growth,"S. cerevisiae deletion strains, locus YOL012C, strain htz1",0.741
same,normalized growth,"S. cerevisiae deletion strains, locus YOL147C, strain pex11, stronger effect = lower value",1.03
same,normalized growth,"S. cerevisiae deletion strains, locus YOR001W, strain rrp6, stronger effect = lower value",0.992
same,normalized growth,"S. cerevisiae deletion strains, locus YOR061W, strain CKA2, stronger effect = lower value",1.01
same,normalized growth,"S. cerevisiae deletion strains, locus YOR069W, strain VPS5, stronger effect = lower value",1.01
same,normalized growth,"S. cerevisiae deletion strains, locus YOR070C, strain gyp1, stronger effect = lower value",0.975
same,normalized growth,"S. cerevisiae deletion strains, locus YOR080W, strain dia2, stronger effect = lower value",0.998
same,normalized growth,"S. cerevisiae deletion strains, locus YOR083W, strain WHI5, stronger effect = lower value",0.974
same,normalized growth,"S. cerevisiae deletion strains, locus YOR106W, strain vam3, stronger effect = lower value",0.995
same,normalized growth,"S. cerevisiae deletion strains, locus YOR136W, strain idh2, stronger effect = lower value",1.01
same,normalized growth,"S. cerevisiae deletion strains, locus YOR144C, strain elg1, stronger effect = lower value",1.03
same,normalized growth,"S. cerevisiae deletion strains, locus YOR184W, strain ser1, stronger effect = lower value",0.984
same,normalized growth,"S. cerevisiae deletion strains, locus YOR265W, strain rbl2, stronger effect = lower value",1.01
same,normalized growth,"S. cerevisiae deletion strains, locus YOR270C, strain vph1, stronger effect = lower value",0.986
same,normalized growth,"S. cerevisiae deletion strains, locus YOR290C, strain snf2, stronger effect = lower value",0.995
same,normalized growth,"S. cerevisiae deletion strains, locus YOR316C, strain cot1, stronger effect = lower value",1.04
same,normalized growth,"S. cerevisiae deletion strains, locus YPL051W, strain arl3, stronger effect = lower value",0.962
same,normalized growth,"S. cerevisiae deletion strains, locus YPL078C, strain atp4, stronger effect = lower value",1.02
same,normalized growth,"S. cerevisiae deletion strains, locus YPL106C, strain sse1, stronger effect = lower value",0.991
same,normalized growth,"S. cerevisiae deletion strains, locus YPL240C, strain hsp82, stronger effect = lower value",0.999
same,normalized growth,"S. cerevisiae deletion strains, locus YPL241C, strain CIN2, stronger effect = lower value",1.02
same,normalized growth,"S. cerevisiae deletion strains, locus YPR119W, strain clb2, stronger effect = lower value",1.01
same,normalized growth,"S. cerevisiae deletion strains, locus YPR141C, strain kar3, stronger effect = lower value",1.03
same,normalized growth,"S. cerevisiae deletion strains, locus YPR163C, strain tif3, stronger effect = lower value",0.974
same,normalized growth,"S. cerevisiae deletion strains, locus YPR167C, strain met16, stronger effect = lower value",1.03
same,normalized growth,"S. cerevisiae deletion strains, strain wtn01, stronger effect = lower value",0.995
same,normalized growth,"S. cerevisiae strains, strain wild type, stronger effect = lower value",0.925
